The record followed here is PubChem BioAssay (EPA / NIEHS).

Results filed as inconclusive are left out. The source holds several records for some structures; these can differ, active in one and inactive in another. Calls of active or inactive are those of the source. The calls were made as follows: active = hit-call score of the fitted dose curve at least 0.9, where 1 is the maximum; inconclusive = response in the unintended direction; inactive = score below 0.9.

The nature of test [1]: Tanguay_ZF_120hpf_ActivityScore_legacy: (Legacy) Oregon State University Tanguay Lab 120 Hour Post-fertilization zebrafish Assay Score for Activity (AID 2283742).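 As to AC50: dechorionated Tropical 5D wild-type zebrafish embryos held singly per well; static exposure from 6 hpf until 120 hpf at 28 °C.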 In short, it runs like this: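 Embryos are staged, enzymatically dechorionated at 4 hpf, placed individually at 6 hpf, then held in test chemical (0.64% DMSO) at 28C until 120 hpf. Mortality and malformations are scored by brightfield, with non-mortality endpoints skipped for dead embryos.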

Test [2] addresses Luciferin 4-monooxygenase (Photinus pyralis) (UniProt P08659). The test is described as follows: CCTE_Simmons_QuantiLum_inhib_2: CCTE's Firefly Luciferase Inhibition Assay, Simmons Lab (AID 2283767).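 As to AC50: potency for inhibitors that lower luciferase luminescence relative to DMSO.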 In short, it runs like this:
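Recombinant firefly luciferase (5 ng/well, 200 mM potassium phosphate with 1 mg/ml BSA) was exposed to 8 concentrations from 5 nM to 87.5 uM (final, 0.5% DMSO) for 30 min at 37C in the dark. Loss of luminescence versus DMSO was read after injecting D-luciferin/ATP-analogue reagent.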

Test [3] addresses zebrafish Estrogen Receptor (ESR1), esr1 (gene 259252) (UniProt P57717). The test is described as follows: ATG_zfER1_XSP1: Attagene TRANS-FACTORIAL Multi-Species (XSP1) HepG2 Assay for zebrafish Estrogen Receptor (ESR1) (AID 2283772). In short, it runs like this:
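Exogenous chimeric receptor-GAL4 activity is measured in transiently transfected human HepG2 liver cells after 24 h compound exposure. Reporter transcripts are detected by RT-PCR and fluorescent capillary electrophoresis, analysed for signal gain relative to DMSO.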

For test [4], the system named is zebrafish Estrogen Receptor (ESR2B), gene 317733. The test can be described thus: ATG_zfER2b_XSP1: Attagene TRANS-FACTORIAL Multi-Species (XSP1) HepG2 Assay for zebrafish Estrogen Receptor (ESR2B) (AID 2283773). In short, it runs like this: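 Gain-of-signal endpoint relative to DMSO: reporter transcript levels quantified by RT-PCR and capillary electrophoresis after 24 h compound exposure of HepG2 cells expressing a zebrafish ER2b-Gal4 chimera.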

For test [5], the system named is frog Estrogen Receptor (ESR2), gene 100174814. The test is described as follows: ATG_frER2_XSP1: Attagene TRANS-FACTORIAL Multi-Species (XSP1) HepG2 Assay for frog Estrogen Receptor (ESR2) (AID 2283774). In short, it runs like this: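 Transactivation of an exogenous receptor-Gal4 fusion is tracked in transfected HepG2 cells via induced reporter transcript levels. After 24 h treatment, RT-PCR with capillary electrophoresis quantifies signal gain over DMSO.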

A short description of test [6]: ACEA_AR_agonist_AUC_viability: ACEA Biosciences xCELLigence Real-Time Cell Analysis on Androgen Receptor Agonism for Viability (AID 2283775).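 As to AC50: viability read 80 hours after compound addition.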 In short, it runs like this:
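Read-out is area under the impedance curve at 80 h post-dose in 22Rv1 cells, with DMSO as baseline and signal loss taken as reduced viability. Compounds ran in duplicate from 100 uM final.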

Test [7] in a line: ACEA_AR_antagonist_AUC_viability: ACEA Biosciences xCELLigence Real-Time Cell Analysis on Androgen Receptor Antagonism for Viability (AID 2283776).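 Also: area under impedance growth curve at 80 h after dosing as viability; hits lower the growth signal relative to DMSO meaning cytotoxicity.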 In short, it runs like this: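 22Rv1 human prostate cancer cells were seeded on electrode plates, monitored overnight, then exposed to eight 1:4 dilutions from 100 uM final. Impedance-based growth kinetics at 80 h gave an AUC viability endpoint normalized to DMSO.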

The subject of test [8] is chicken Androgen Receptor (AR), gene 422165. The test is described as follows: ATG_chAR_XSP1: Attagene TRANS-FACTORIAL Multi-Species (XSP1) HepG2 Assay for chicken Androgen Receptor (AR) (AID 2283768). In short, it runs like this: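 HepG2 cells transiently transfected with multiplexed GAL4-UAS reporter units expressing chimeric chicken AR-Gal4; 3 nM 6-alpha-fluorotestosterone for partial AR stimulation; 24 h after dosing, reporter mRNA by RT-PCR and capillary electrophoresis, gain-of-signal versus DMSO.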

Test [9] concerns frog Androgen Receptor (AR), gene 399456. The test can be described thus: ATG_frAR_XSP1: Attagene TRANS-FACTORIAL Multi-Species (XSP1) HepG2 Assay for frog Androgen Receptor (AR) (AID 2283770).
Test [10] concerns frog Estrogen Receptor (ESR1), gene 398734. The test can be described thus: ATG_frER1_XSP1: Attagene TRANS-FACTORIAL Multi-Species (XSP1) HepG2 Assay for frog Estrogen Receptor (ESR1) (AID 2283777). In short, it runs like this: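 Human hepatoma HepG2 cells carried transiently transfected multiplexed Gal4-driven reporters and were exposed to test chemicals for 24 hours. Transcripts were quantified by fluorescent RT-PCR with capillary electrophoresis, referenced to DMSO.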

Test [11] deals with Thyroperoxidase (TPO), gene 445522. The test can be described thus: CCTE_Simmons_GUA_TPO: CCTE's Guaiacol Assay for Thyroperoxidase (TPO) Inhibition, Simmons Lab (AID 2283750). In short, it runs like this: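 Porcine thyroid microsomes (25 ug) in 200mM potassium phosphate, preincubated 30 s at 37C with compound (8 concentrations, 5 nM–87.5 uM) and 35mM guaiacol; 1mM H2O2 starts reaction. Absorbance change at 450nm over first 80 s; loss of signal versus DMSO, three replicates.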

The nature of test [12]: ArunA_CellTiter_hNC: Viability Assessment in the ArunA Biomedical's Oris Neural Crest (hNC) Cell Migration Assay (AID 2283752). In short, it runs like this: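 Human H9-derived neural crest stem cells were plated at 60,000 per well on Matrigel in growth medium with LIF and bFGF, incubated 16 h at 37C, then exposed to chemical for 72 h. Viability was read with CellTiter Aqueous One as loss of signal versus DMSO.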

Test [13] in a line: ArunA_CellTiter_hNP: Viability Assessment in the ArunA Biomedical's Oris Neural Crest (hNC) Cell Migration Assay (AID 2283753). In short, it runs like this:
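H9-derived hNP1 neuroprogenitors, 60,000/well on Matrigel, cultured 16 h, then 72 h chemical exposure in test medium. Cell titer via CellTiter Aqueous One; positive-direction fit vs DMSO.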

Test [14] can be described thus: ArunA_Migration_hNC: ArunA Biomedical's Oris Neural Crest (hNC) Cell Migration Assay (AID 2283755). In short, it runs like this: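 Human H9-derived neural crest stem cells, 60,000/well on Matrigel, 16 h at 37C, then 72 h chemical exposure after seeding-stopper removal. Migration into detection zone read as calcein-AM fluorescence (ex494/em517), relative to DMSO.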

The nature of test [15]: ArunA_NOG_NucleusCount: ArunA Biomedical's Neurite Outgrowth (NOG) Assay for Nucleus Count (AID 2283756). In short, it runs like this:
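Human H9-derived differentiated neurons were exposed for 48 h right after seeding. Hoechst-stained nuclei gated by size and intensity were counted by automated high-content imaging as viable neurons. Loss of signal vs DMSO.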

Test [16] can be described thus: ArunA_Migration_hNP: ArunA Biomedical's Oris Neuroprogenitor (hNP) Cell Migration Assay (AID 2283754). In short, it runs like this:
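Human H9-derived hNP1 neuroprogenitors on Matrigel with LIF/bFGF, plated around seeding stoppers for 16 h at 37C; stoppers removed at start of 72 h chemical exposure. Calcein-AM staining, fluorescence 494/517 nm in detection zone; loss-of-signal vs DMSO; cytochalasin D control.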

The nature of test [17]: ArunA_NOG_BranchPointsPerNeurite: ArunA Biomedical's Neurite Outgrowth (NOG) Assay for Branch Points Per Neurite (AID 2283759). In short, it runs like this:
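Automated image analysis traced neurites (processes >10 um) from valid cell bodies after Hoechst and βIII-tubulin staining. hNN cells from H9 embryonic stem cells, 48 h exposure. Fitted bidirectionally against DMSO.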

Test [18] in a line: ArunA_NOG_NeuriteLength: ArunA Biomedical's Neurite Outgrowth (NOG) Assay for Neurite Length (AID 2283757). In short, it runs like this:
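Differentiated human H9-derived neurons were exposed for 48 h from seeding, then stained with Hoechst and βIII-tubulin. Automated high-content imaging gave total neurite length per valid neuron, counting processes >10 um. Loss of signal was scored versus DMSO.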

Test [19] in a line: ArunA_NOG_NeuritesPerNeuron: ArunA Biomedical's Neurite Outgrowth (NOG) Assay for Neurites Per Neuron (AID 2283758). In short, it runs like this:
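Differentiated human H9-derived neurons exposed to chemicals for 48 h from seeding, then stained with Hoechst and βIII-tubulin/DyLight 488. Automated imaging counted neurites (processes >10 um) per valid neuron; loss of signal versus DMSO scored.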

For test [20], the system named is zebrafish Androgen Receptor (AR), gene 100005148. The test can be described thus: ATG_zfAR_XSP1: Attagene TRANS-FACTORIAL Multi-Species (XSP1) HepG2 Assay for zebrafish Androgen Receptor (AR) (AID 2283771). In short, it runs like this:
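HepG2 cells were transiently transfected with a zebrafish AR-GAL4 reporter system and partially stimulated with 3 nM 6-alpha-fluorotestosterone. Reporter mRNA was measured after 24 h dosing by RT-PCR with capillary electrophoresis, and gain-of-signal was fitted relative to DMSO.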

Chain of zebrafish Estrogen Receptor (ESR1), esr1 (gene 259252) (P57717 whole entry, looked up, the tested form may be a part): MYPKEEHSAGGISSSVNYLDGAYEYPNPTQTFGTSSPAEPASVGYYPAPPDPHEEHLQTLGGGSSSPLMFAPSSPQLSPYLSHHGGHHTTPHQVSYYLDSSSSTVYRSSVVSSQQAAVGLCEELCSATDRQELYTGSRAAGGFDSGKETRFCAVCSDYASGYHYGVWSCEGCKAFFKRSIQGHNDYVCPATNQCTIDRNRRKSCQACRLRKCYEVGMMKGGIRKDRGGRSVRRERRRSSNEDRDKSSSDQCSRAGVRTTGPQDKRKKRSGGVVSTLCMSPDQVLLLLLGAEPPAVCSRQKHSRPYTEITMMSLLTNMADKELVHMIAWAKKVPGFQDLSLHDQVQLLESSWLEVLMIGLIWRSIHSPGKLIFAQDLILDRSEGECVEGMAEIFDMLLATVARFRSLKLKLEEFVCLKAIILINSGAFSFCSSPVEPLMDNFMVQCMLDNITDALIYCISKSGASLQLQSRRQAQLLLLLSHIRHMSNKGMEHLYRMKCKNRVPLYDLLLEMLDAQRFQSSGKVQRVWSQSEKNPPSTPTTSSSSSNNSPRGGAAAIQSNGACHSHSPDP
Chain of Luciferin 4-monooxygenase (Photinus pyralis) (P08659 whole entry, looked up): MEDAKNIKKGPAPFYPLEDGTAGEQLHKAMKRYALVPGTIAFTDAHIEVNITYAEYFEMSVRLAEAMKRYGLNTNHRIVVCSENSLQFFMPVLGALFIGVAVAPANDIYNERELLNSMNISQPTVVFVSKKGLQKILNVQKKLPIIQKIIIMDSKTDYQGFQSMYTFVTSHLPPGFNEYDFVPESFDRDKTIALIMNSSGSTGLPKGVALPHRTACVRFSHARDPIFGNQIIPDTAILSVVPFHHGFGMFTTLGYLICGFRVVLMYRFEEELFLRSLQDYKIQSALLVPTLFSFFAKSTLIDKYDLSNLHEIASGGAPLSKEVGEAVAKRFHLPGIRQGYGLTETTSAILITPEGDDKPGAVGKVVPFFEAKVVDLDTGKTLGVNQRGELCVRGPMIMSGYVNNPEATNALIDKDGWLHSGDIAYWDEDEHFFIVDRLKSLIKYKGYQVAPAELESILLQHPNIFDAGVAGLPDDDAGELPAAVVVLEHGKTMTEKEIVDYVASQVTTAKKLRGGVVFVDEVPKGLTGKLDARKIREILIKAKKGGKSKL

With `Oc1ccc(C(c2ccc(O)cc2)C(Cl)(Cl)Cl)cc1`, the AC50 (commonly the concentration giving half of the maximal activity seen) in test [1] is 30.8 µM (active); in test [4], 0.131 µM (active); in test [5] it was 0.0342 µM (active); in test [6] it was 20.9 µM (active); in [7] it was 17 µM (active). In addition, the call in test [2] and in test [3] was inactive.

As to `O=C(c1ccc(O)cc1O)c1ccc(O)cc1O`, the result in test [1] and in [7] was inactive. Also, the half-maximal activity concentration (AC50) in test [2] is 47.2 µM (active); in test [8], 0.133 µM (active); in [9] it was 2.75 µM (active); in test [3] it was 1.38 µM (active); in test [4] it was 0.94 µM (active); in [5], 0.519 µM (active). Further, the AC50 in test [10] is 0.544 µM (active).

As for `N[C@@H](Cc1cc(I)c(Oc2ccc(O)c(I)c2)c(I)c1)C(=O)O`, the concentration at half-maximal activity (AC50) is 0.287 µM (active) in test [1]; 13.1 µM (active) in test [11]; 33 µM (active) in test [12]; 56.2 µM (active) in test [14]; 12.5 µM (active) in test [6]; 9.7 µM (active) in test [7]. The outcome in test [13], in test [15] and in test [2] was inactive.

On to `CC(C)CCCCCCc1ccc(O)cc1`, for which the molecule was classed as inactive in test [1], in test [17] and in [2]. The AC50 in test [12] was 5.59 µM (active); in test [13], 9.76 µM (active); in test [16], 17 µM (active); in test [14] it was 4.41 µM (active); in [3] it was 2.68 µM (active); in test [4] it was 0.571 µM (active). The AC50 in test [5] was 0.752 µM (active); in [6], 10.7 µM (active); in [7] it was 7.91 µM (active); in test [10], 0.189 µM (active).

With `S=C(S)NCCNC(=S)S.[Mn+2].[S-]C([S-])=NCCN=C([S-])[S-].[Zn+2]`, the AC50 in [1] is 0.00112 µM (active); in test [12], 9.92 µM (active); in [13], 83.4 µM (active); in test [14], 50 µM (active); in test [2] it was 22.6 µM (active) [middle of 4 runs]. Further, the molecule was called inactive in [1], in test [15], in [18], in [19] and in test [2].

For the molecule `CC(=O)S[C@@H]1CC2=CC(=O)CC[C@]2(C)[C@H]2CC[C@@]3(C)[C@@H](CC[C@@]34CCC(=O)O4)[C@H]12`, the molecule was called inactive in test [1], in test [20], in test [3] and in test [10]. Also, the concentration at half-maximal activity (AC50) in test [4] is 82.2 µM (active); in test [5], 48.6 µM (active); in [7], 35.4 µM (active).

In the case of `O=C(O)c1ccccc1`, the result in [1], in test [6] and in [7] was inactive.

Turning to `CCOC(=O)C(C)Oc1ccc(Oc2nc3ccc(Cl)cc3o2)cc1` (configuration not stated), the outcome in test [1] and in test [6] was inactive. For the same molecule, the AC50 in test [2] was 71.3 µM (active); in test [7] it was 36.4 µM (active).
